Molecules are shown by their SMILES. Compounds without any hit were thinned out: in the full panel of roughly 83,000, 20% have a hit.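 A percent growth of 40 corresponds to 60% growth inhibition; 0 means no net growth; -100 means all cells died. Active threshold: below 10.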 Active and inactive are the calls of the source.

This assay relates to MDA-MB-468 breast. Kind of assay: NCI-60 one-dose screen, 48 h (100 = growth as untreated, 0 = no growth, -100 = all killed). To be noted: 10 µM unless noted.
On to `COc1ccc(Sc2[nH]c(C(C)=O)c3ccccc23)cc1`, for which the growth is -6.04% (active).

`Cc1csc(Nc2nc(-c3cccc(Br)c3)nc(C(Cl)(Cl)Cl)n2)n1`: the growth was -29.8% (active).

As for `O=C(CCCCCCCCC(=O)N/N=C\c1cc(Cl)ccc1O)N/N=C\c1cc(Cl)ccc1O`, the growth is -16% (active).

For `CC(c1ccccc1)C(C(=O)c1ccccc1)c1ccccc1` (stereo not given), the growth is 81.5% (inactive).

As for `CC(C)CSc1oc(-c2ccccc2)nc1S(=O)(=O)c1ccccc1`, the growth was 89.4% (inactive).

Turning to `COc1cc2c(cc1OC)C(C(CCCCCC(CCC(C)C)C1NCCc3cc(OC)c(OC)cc31)CCC(C)C)NCC2` (stereo not given), the growth is -87.1% (active).

On to `Nn1c(=O)c(=O)[nH]c2c(cnn2-c2ccccc2)c1=O`, for which the growth is 105% (inactive).

Turning to `Clc1ccc(Nc2scc3[n+]2CCC3)cc1`, the growth is 86.3% (inactive).

For the compound `O=C1NN(C(=O)c2ccc(O)cc2)C(c2ccccc2)=N/C1=C\c1cn(-c2ccccc2)nc1-c1ccccc1`, the growth is 110% (inactive).

For the compound `Cc1cc(NS(=O)(=O)c2ccc(-c3cnc(C4CC4)o3)cc2)ccc1Cl`, the growth was -6.6% (active).

For `CC/C(=C(\c1ccccc1)c1ccc(OCCN(C)C)cc1)c1ccccc1`, the growth was -13.3% (active).

Take `O=C(Nc1ccc(Cl)c(Cl)c1)O/N=C\c1c(Cl)ccc([N+](=O)[O-])c1Cl`: the growth was -65% (active).

As for `FC(F)(F)c1cc(NC2=NCCN=C(Nc3cc(C(F)(F)F)cc(C(F)(F)F)c3)SS2)cc(C(F)(F)F)c1`, the growth was 23.6% (inactive).

Take `C=C(C)[C@@H]1CC[C@]2(C(=O)NS(=O)(=O)c3ccccc3)CC[C@]3(C)[C@H](CC[C@@H]4[C@@]5(C)CC[C@H](OC(=O)NS(=O)(=O)c6ccccc6)C(C)(C)[C@@H]5CC[C@]43C)[C@@H]12`: the growth was 25.8% (inactive).

For the compound `CC(C)CSc1ncnc2nc[nH]c12`, the growth is 104% (inactive).

Regarding `CC1CCCCN1CCCNC(=O)c1ccc2c(c1)sc1nc(-c3ccc(F)cc3)cn12` (stereo not given), the growth was 96.3% (inactive).

With `COc1ccc2nc(NC(=O)CN3CCn4c(nnc4C(F)(F)F)C3)sc2c1`, the growth was 84.5% (inactive).

For `CNc1ncc(-c2ccc(C(F)(F)F)cc2)c(NC2CCCCCC2)n1`, the growth is 74.9% (inactive).

For the compound `COc1cc(OC)c2cc(C(=O)c3ccc(C#N)cc3)c(=O)oc2c1`, the growth is 94.1% (inactive).

Turning to `Cc1ccc(NS(=O)(=O)c2ccc3c(c2)C2OCCC2C(c2ccc(C(=O)C(C)C)cc2)N3)cc1C` (stereo not given), the growth is -4.81% (active).

As for `C/C(=N\NC(=S)N1CC2CCC(CC2)C1)c1ccccn1`, the growth is -14.9% (active).

With `CCN(CC)c1cc(/C=C/c2ccc(OC)c(OC)c2)nc2cc(F)c(F)cc12`, the growth is -32.6% (active).

As for `Cn1cnc2nc[nH]c2c1=S`, the growth was 107% (inactive).

In the case of `CCCCNc1ccc(-c2ccc(NCCCC)cc2)cc1`, the growth was 29.9% (inactive).

As for `CCN1C(=O)N(CC)C2C1NN=c1s/c(=C3\C(=O)N(C4CCCC4)c4ccccc43)c(=O)n12` (stereo not given), the growth is -43.2% (active).

Consider `Sc1ccc(Nc2c3ccccc3nc3ccccc23)cc1`, for which the growth was 44.1% (inactive).

Turning to `CNc1ncc2cc(-c3ccc(-c4ncccc4F)cc3Cl)c(=O)n(CC3OCC(N)CO3)c2n1` (stereo not given), the growth is 34.5% (inactive).

Turning to `C=CCn1cc(-c2nc3ccccc3s2)c2cc(-c3ccc4c5c(cccc35)C(=O)N(N)C4=O)ccc21`, the growth is 95.4% (inactive).

`Cc1ccn2c(-c3csc(Nc4cccc(O)c4)n3)c(C)nc2c1`: the growth was -33.1% (active).

`Cc1ccc(Nc2ccc(Nc3ccc(C)cc3S(=O)(=O)O)c3c2C(=O)c2ccccc2C3=O)c(S(=O)(=O)O)c1`: the growth was 104% (inactive).

Regarding `c1ccc(-c2c(-c3ccccc3)[n+](Cc3ccc4ccccc4c3)c(-c3ccccc3)n2Cc2ccc3ccccc3c2)cc1`, the growth was -76.4% (active).

For `COc1ccc(CNc2c3ccccc3nc3ccc(OC)cc23)cc1`, the growth was -14.7% (active).

For `COc1cc2c(c(OC)c1)C1c3ccccc3NC(=O)N1CC2` (stereo not given), the growth is -0.759% (active).

Take `CCCCCCCCCCNCCSS(=O)(=O)O`: the growth is 110% (inactive).

As for `Oc1ccc(N=Cc2ccccc2)cc1`, the growth is 53.9% (inactive).

Take `COC(=O)N1CCN(CCNCc2ccc(NC(=O)c3ccc(C)c(C#Cc4cnc5cccnn45)c3)cc2C(F)(F)F)CC1`: the growth was -8.93% (active).

As to `N/C(=N\O)c1ccncc1`, the growth was 121% (inactive).

In the case of `COc1ccc(/C(=C\c2cc(OC)c(OC)c(OC)c2)C(=O)N2CCN(c3ccccc3)CC2)cc1O`, the growth is 96.8% (inactive).

On to `COc1ccc(C2CC(c3ccccc3)=NN2C(=O)c2cc(OC)c(OC)c(OC)c2)cc1O` (stereo not given), for which the growth is 41.3% (inactive).

As for `O=S(=O)(NCCCNc1nccc(-n2ccc3cccnc32)n1)c1cccc(C(F)(F)F)c1`, the growth is 108% (inactive).
